Experimental data from the supplement of paper PMC3334620.
The full ranking holds about 33,000 sequences; the median of “E-score (-0.5 to 0.5)” is about -0.013, and the highest 2% start at about 0.3. The entries come from a sample that favours the highest values as a whole.

Each sequence was assayed against T1, Msn1 (UniProt P22148) (assay: PBM E-score (8-mer binding enrichment) (E-score (-0.5 to 0.5)); higher = stronger / more preferred TF binding). Details: protein concentration: 200 nM; construct: GST-full length.
T1 sequence: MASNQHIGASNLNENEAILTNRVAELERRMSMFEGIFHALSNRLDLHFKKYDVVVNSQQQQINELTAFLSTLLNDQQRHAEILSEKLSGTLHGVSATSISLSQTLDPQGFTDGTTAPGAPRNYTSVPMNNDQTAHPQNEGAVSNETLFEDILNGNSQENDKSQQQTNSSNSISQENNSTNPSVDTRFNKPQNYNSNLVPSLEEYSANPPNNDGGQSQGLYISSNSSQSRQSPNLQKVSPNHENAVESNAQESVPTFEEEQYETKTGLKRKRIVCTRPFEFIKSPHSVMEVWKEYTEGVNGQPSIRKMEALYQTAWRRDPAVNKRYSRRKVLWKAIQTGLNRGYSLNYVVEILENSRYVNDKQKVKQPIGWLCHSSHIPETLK
Procedure: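 Universal 'all 10-mer' protein binding microarrays (Agilent AMADID 015681) probed with GST-tagged S. cerevisiae TFs (full-length or DBD) made by in vitro transcription/translation (PURExpress), about 100-200 nM. Bound TF was detected with fluorescent anti-GST. Each ungapped 8-mer (which stands for itself and its reverse complement) is scored by the PBM enrichment score (E-score), a modified Wilcoxon-Mann-Whitney statistic from -0.5 to +0.5, computed with the Universal PBM Analysis Suite. Scale: above 0.35 generally sequence-specific binding.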

Sequence	PBM E-score
CATAGATC	0.0219
AAGCCAGA	0.00654
ATGTCTCC	0.302
ATCCCACG	-0.0996
CTTATCTA	0.0318
ATTTCGGA	0.239
AGTGGACG	0.212
CTGTCGTA	-0.0467
ACATGGAT	0.162
CACATTAC	0.0152
AAGGGACC	-0.0619
CGGCCGAC	0.194
CAACGGAC	0.121
CGACACAA	0.00596
CGTAGGGA	0.0214
CCGAGACA	0.319
ACGTCTGG	0.154
CAGCGTTA	-0.131
AGAAATAT	0.181
AGCATGTC	0.318
CCGTCCTA	-0.0332
CCAATGTC	0.328
AGGACACA	0.472
ACACTGTC	0.165

Sequence	PBM E-score
GGAAGAAC	-0.012
CCAGCTAG	-0.16
CCGGGATA	0.101
CACCTGAG	-0.0701
AGCTTGTC	0.168
TTCCAAAA	0.192
CGTACGGC	-0.134
GACAAGAC	0.311
AGGGACCT	-0.0323
CGCTCTAC	-0.0195
AGCTTGAT	-0.0595
GTCGCGAC	0.349
CCGGACAG	0.227
CATTTGGC	0.0384
CAACTTTC	-0.0177
CCGTGTCG	0.00655
GATTGTAA	0.0176
CTATGACC	-0.0237
GAAGGACA	0.471
AGACAACA	0.248
CCACAACC	-0.0582
ACAAACAA	0.277
GTGACATA	0.328
CCATGTCG	0.239

Sequence	PBM E-score
CGACATGA	0.207
CGTACAAC	0.093
AATATGTC	0.478
GATGTCCA	0.458
AATGTGCG	-0.0792
CTAAATGC	0.035
GGAGAACA	0.0888
AAGGACCA	-0.0926
AGGACACC	0.255
ATTTGAGC	-0.0055
CAGAATAA	0.0293
TAATGACA	0.307
ACAAAGTC	0.236
GAAATGCC	0.00283
AAGTCCTC	0.244
CAGACAAA	0.451
CTTCGGTA	-0.0133
AGACAACC	0.208
AGCATGCG	-0.0235
AGCTCCTC	-0.315
CTCTGTCC	0.34
GAACTGAA	-0.00121
CCCAGGAC	0.0729
AAGCGCTC	-0.0777

Sequence	PBM E-score
ATGTCTTC	0.293
GAATGTGC	-0.148
GATGACAA	0.336
CTCGAACC	-0.0331
CTTTATAA	0.177
ATCGCAAA	0.0406
CGTACAAA	0.356
CGTTGTTC	0.0573
AGCGCGTG	-0.133
GATGTCAA	0.0785
AAATGTAC	0.371
AGCTCACA	-0.111
GATAGACC	-0.0609
AAGTCCTG	0.292
AGTGGGGA	-0.185
AGTTTGTG	-0.0605
GCCGACCA	0.0498
AATGACAG	0.151
TCCCCAGA	-0.107
AATTGTAC	0.365
CTCGGTAC	0.0483
GTGGACAC	0.356
AGTTTGTC	0.446
GGCGGCCA	-0.161
